Consider eight compounds from PubChem BioAssay (Tox21).

Structures are written as SMILES. Inconclusive results are not listed. The source made the active and inactive calls. Unless noted, calls follow the shape of the dose curve; as a rule, active = well fitted curve in the direction sought with a large enough effect in the repeat runs; inconclusive = weak or mixed curves; inactive = no such curve, though single readings can be large; an effect the other way counts as inactive or inconclusive.

Test [1] can be described thus: qHTS assay to identify small molecule antagonists of the thyroid receptor (TR) signaling pathway - cell viability counter screen (AID 743064). Also: nearly all actives have a fitted effect of over 50% in size. Also: potency is read from the fitted curve at half-maximal effect. In outline:
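Viability of T3-stimulated (1 nM final) GH3.TRE-Luc cells is measured by CellTiter-Fluor fluorescence after 23.5 h compound exposure at 37 °C plus 30 min reagent incubation.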
In general terms: qHTS replaces the single test concentration by a dilution series.

Test [2] is described as follows: qHTS assay to identify small molecule antagonists of the thyroid receptor (TR) signaling pathway (AID 743065). Also: nearly all actives have a fitted effect of over 55% in size. Also: potency is read from the fitted curve at half-maximal effect. A digest of the protocol:
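GH3.TRE-Luc rat pituitary cells carrying two TR response elements driving luciferase were plated for 4 h, given compound plus 1 nM T3 (final), and incubated 23.5 h at 37 C. ONE-Glo luminescence measured reporter inhibition; CellTiter-Fluor fluorescence tracked cytotoxicity.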

Test [3] concerns thyroid hormone receptor (rat, GH3 cells). Briefly: qHTS assay to identify small molecule agonists of the thyroid receptor (TR) signaling pathway (AID 743066; calls by dose curve).
The target in test [4] is Estrogen receptor (Homo sapiens) (UniProt P03372). Briefly: qHTS assay to identify small molecule antagonists of the estrogen receptor alpha (ER-alpha) signaling pathway (AID 743069; active = well fitted curve in the direction sought with a large enough effect in the signal ratio in the repeat runs, not every such curve was filed as active; the % refers to the signal ratio). A digest of the protocol: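 Screening used a UAS-driven beta-lactamase reporter integrated into HEK293 cells expressing ER-alpha, stimulated with 17beta-estradiol alongside test compounds over 18 hr at 37C; signal came from LiveBLAzer B/G FRET fluorescence.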
Sequence of Estrogen receptor (Homo sapiens) (P03372 whole entry, looked up): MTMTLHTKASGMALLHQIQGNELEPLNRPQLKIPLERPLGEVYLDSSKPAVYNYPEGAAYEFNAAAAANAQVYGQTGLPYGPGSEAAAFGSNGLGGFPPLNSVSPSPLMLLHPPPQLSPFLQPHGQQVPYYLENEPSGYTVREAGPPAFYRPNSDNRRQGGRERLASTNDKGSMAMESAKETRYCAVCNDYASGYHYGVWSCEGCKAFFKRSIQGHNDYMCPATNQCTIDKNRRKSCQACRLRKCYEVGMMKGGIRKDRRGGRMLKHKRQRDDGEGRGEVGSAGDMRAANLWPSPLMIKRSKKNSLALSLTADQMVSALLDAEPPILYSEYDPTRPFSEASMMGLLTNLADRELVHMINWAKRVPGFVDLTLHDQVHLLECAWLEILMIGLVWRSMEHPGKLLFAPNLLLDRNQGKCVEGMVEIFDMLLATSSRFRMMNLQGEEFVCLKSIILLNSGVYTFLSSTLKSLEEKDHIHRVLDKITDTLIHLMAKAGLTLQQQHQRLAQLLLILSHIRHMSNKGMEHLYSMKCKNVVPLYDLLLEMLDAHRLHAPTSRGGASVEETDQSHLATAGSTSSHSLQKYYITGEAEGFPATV

For test [5] the target is unchanged. Put plainly: qHTS assay to identify small molecule agonists of the estrogen receptor alpha (ER-alpha) signaling pathway (AID 743075; calls by dose curve).
Test [6] can be described thus: qHTS assay to identify aromatase inhibitors - cell viability counter screen (AID 743084).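 Also: cells stimulated with testosterone during compound exposure; nearly all actives have a fitted effect of over 55% in size.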 Also: potency is read from the fitted curve at half-maximal effect.
The target in test [7] is Aryl hydrocarbon receptor (Homo sapiens) (UniProt P35869). Put plainly: qHTS assay to identify small molecule that activate the aryl hydrocarbon receptor (AhR) signaling pathway (AID 743085). Also: nearly all actives have a fitted effect of over 15% in size. Also: potency is read from the fitted curve at half-maximal effect.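 As to activation: HG2L7.5c1 human HepG2 liver cells with stably integrated DRE-driven firefly reporter; series mostly up to about 70 µM.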 In outline:
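A multiplexed format paired cell viability (CellTiter-Fluor fluorescence) with AhR-dependent luciferase output (ONE-Glo luminescence) in the same wells of HepG2 DRE-luc cells after 24 h compound exposure at 37C.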

Test [8] can be described thus: qHTS assay for small molecule activators of the heat shock response signaling pathway - cell viability counter screen (AID 743209). Also: nearly all actives have a fitted effect of over 50% in size. A digest of the protocol:
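HSE-bla HeLa; 1500 cells/well; overnight 37 C, 5% CO2; compound 5 h 37 C; LiveBLAzer B/G substrate 2.5 h RT; CellTiter-Glo 30 min RT; luminescence.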

Test [9] can be described thus: qHTS assay to identify small molecule antagonists of the estrogen receptor alpha (ER-alpha) signaling pathway - cell viability counter screen (AID 743074; calls by dose curve; also: nearly all actives have a fitted effect of over 45% in size; also: potency is read from the fitted curve at half-maximal effect).
For test [10], the target named is Estrogen receptor (Homo sapiens) (UniProt P03372). Briefly: qHTS assay to identify small molecule agonists of the estrogen receptor alpha (ER-alpha) signaling pathway using the BG1 cell line (AID 743079). Also: nearly all actives have a fitted effect of over 20% in size.
The nature of test [11]: qHTS assay to identify small molecule antagonists of the estrogen receptor alpha (ER-alpha) signaling pathway using the BG1 cell line - cell viability counter screen (AID 743081).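 Also: compound given together with 17beta-estradiol as the ER stimulus; nearly all actives have a fitted effect of over 45% in size.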 Also: potency is read from the fitted curve at half-maximal effect.
In a further test the target is Aromatase (Homo sapiens) (UniProt P11511). Put plainly: qHTS assay to identify aromatase inhibitors (AID 743083). Also: nearly all actives have a fitted effect of over 55% in size. Also: potency is read from the fitted curve at half-maximal effect.
Sequence of Aromatase (Homo sapiens) (P11511 whole entry, looked up): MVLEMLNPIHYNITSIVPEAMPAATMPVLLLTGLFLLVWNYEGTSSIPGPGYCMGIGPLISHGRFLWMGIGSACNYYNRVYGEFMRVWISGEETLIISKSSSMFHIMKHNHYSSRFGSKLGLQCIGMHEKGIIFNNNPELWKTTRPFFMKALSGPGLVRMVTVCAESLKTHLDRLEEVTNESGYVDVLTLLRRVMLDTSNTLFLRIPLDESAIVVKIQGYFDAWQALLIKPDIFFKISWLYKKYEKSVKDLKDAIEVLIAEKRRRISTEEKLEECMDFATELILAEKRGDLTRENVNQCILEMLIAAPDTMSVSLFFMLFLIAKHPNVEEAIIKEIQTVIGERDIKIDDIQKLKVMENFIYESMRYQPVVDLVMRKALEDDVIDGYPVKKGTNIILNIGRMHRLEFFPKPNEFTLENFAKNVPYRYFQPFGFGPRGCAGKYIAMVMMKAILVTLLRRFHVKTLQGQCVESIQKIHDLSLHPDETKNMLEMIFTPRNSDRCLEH
Test [12] is described as follows: qHTS assay to identify small molecule that activate the aryl hydrocarbon receptor (AhR) signaling pathway - cell viability counter screen (AID 743086). Also: nearly all actives have a fitted effect of over 45% in size. Also: potency is read from the fitted curve at half-maximal effect. A digest of the protocol:
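HepG2-AhR-luc (HG2L7.5c1) cells, 4000/well, were preincubated 5 h at 37C, exposed to compound in qHTS format for 24 hr at 37C, then given CellTiter-Fluor for 30 min; viability was read as fluorescence in the reporter wells.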

Test [13] addresses Peroxisome proliferator-activated receptor gamma (Homo sapiens) (UniProt P37231). Put plainly: qHTS assay to identify small molecule agonists of the peroxisome proliferator-activated receptor gamma (PPARg) signaling pathway (AID 743094; active = well fitted activation curve with a large enough effect in the signal ratio in the repeat runs, not every such curve was filed as active; the % refers to the signal ratio). In outline:
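HEK293H PPARg-bla cells, 5 h settle at 37C/5% CO2; compound (DMSO) 17 h, 37C; B/G FRET substrate 1 h RT; fluorescence intensity read-out. qHTS format.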

Test [14] is described as follows: qHTS assay to identify small molecule antagonists of the peroxisome proliferator-activated receptor gamma (PPARg) signaling pathway - cell viability counter screen (AID 743194). Also: nearly all actives have a fitted effect of over 55% in size. In outline:
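PPARg-UAS-bla HEK293H cells were plated, rested 5 h at 37 C, then treated with compounds plus rosiglitazone (50 nM final) for 17 h at 37 C; viability was then read by CellTiter-Glo luminescence after 30 min at room temperature.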

Test [15] is described as follows: qHTS assay for small molecule agonists of the antioxidant response element (ARE) signaling pathway (AID 743202; active = well fitted activation curve with a large enough effect in the signal ratio in the repeat runs, not every such curve was filed as active; the % refers to the signal ratio). A digest of the protocol: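 Steps: seed ARE-bla HepG2 cells (2,000/well); incubate 5 h at 37 C; add compounds by pin tool; incubate 16 h at 37 C; add FRET substrate; read fluorescence after 2 h at RT.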
Test [16] can be described thus: qHTS assay for small molecule agonists of the antioxidant response element (ARE) signaling pathway - cell viability counter screen (AID 743203; calls by dose curve; also: nearly all actives have a fitted effect of over 55% in size). In outline:
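Luminescence read-out (CellTiter-Glo, 30 min at room temperature) measured cell viability in the same wells as the ARE beta-lactamase reporter. HepG2 ARE-bla cells were treated with compounds for 16 hrs at 37C/5% CO2.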

The nature of test [17]: qHTS assay to identify small molecule antagonists of the estrogen receptor alpha (ER-alpha) signaling pathway using the BG1 cell line (AID 743080; calls by dose curve;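 also: BG1 cells stimulated with 17beta-estradiol alongside compound; series mostly up to about 70 µM; nearly all actives have a fitted effect of over 25% in size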). A digest of the protocol:
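Readout is ONE-Glo luminescence, taken 30 min at room temperature after reagent addition, preceded by a CellTiter-Fluor viability read; BG1-Luc-4E2 cells had received compound and 17beta-estradiol for 21.5 h at 37 C.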

Test [18] has as its target Peroxisome proliferator-activated receptor gamma (Homo sapiens) (UniProt P37231). Briefly: qHTS assay to identify small molecule antagonists of the peroxisome proliferator-activated receptor gamma (PPARg) signaling pathway (AID 743191; calls by dose curve; also: series mostly up to about 63 µM; nearly all actives have a fitted effect of over 30% in size). In outline: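 GeneBLAzer PPARg UAS-bla HEK293H cells carrying a UAS-driven beta-lactamase reporter were plated at 3000 cells/well, preincubated 5 h at 37C, then given compound for 17 h at 37C; LiveBLAzer B/G FRET substrate was read after 1 h at room temperature.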

Test [19] can be described thus: qHTS assay for small molecule activators of the heat shock response signaling pathway (AID 743210; active = well fitted activation curve with a large enough effect in the signal ratio in the repeat runs, with a control signal flat, not every such curve was filed as active; the % refers to the signal ratio;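 also: HeLa cells with beta-lactamase reporter driven by heat shock elements; series mostly up to about 63 µM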). A digest of the protocol:
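Activation of heat shock element-controlled beta-lactamase expression is measured in HeLa cells by LiveBLAzer FRET fluorescence, with compound exposure lasting 5 h at 37 C and substrate loading 2.5 h at room temperature.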

Sequence of Peroxisome proliferator-activated receptor gamma (Homo sapiens) (P37231 whole entry, looked up): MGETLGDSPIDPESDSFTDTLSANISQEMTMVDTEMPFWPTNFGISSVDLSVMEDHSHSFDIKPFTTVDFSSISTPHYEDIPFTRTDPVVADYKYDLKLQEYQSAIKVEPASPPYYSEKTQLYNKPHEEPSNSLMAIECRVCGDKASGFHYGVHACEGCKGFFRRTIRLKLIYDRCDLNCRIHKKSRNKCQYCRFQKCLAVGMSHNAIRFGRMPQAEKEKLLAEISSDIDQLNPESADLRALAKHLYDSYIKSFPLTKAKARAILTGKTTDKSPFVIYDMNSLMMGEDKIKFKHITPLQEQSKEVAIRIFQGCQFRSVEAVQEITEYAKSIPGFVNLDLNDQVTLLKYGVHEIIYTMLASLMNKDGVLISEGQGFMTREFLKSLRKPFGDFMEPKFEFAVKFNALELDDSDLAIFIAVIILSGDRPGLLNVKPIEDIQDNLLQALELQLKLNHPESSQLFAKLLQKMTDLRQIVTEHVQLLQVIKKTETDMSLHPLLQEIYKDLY
Sequence of Aryl hydrocarbon receptor (Homo sapiens) (P35869 whole entry, looked up): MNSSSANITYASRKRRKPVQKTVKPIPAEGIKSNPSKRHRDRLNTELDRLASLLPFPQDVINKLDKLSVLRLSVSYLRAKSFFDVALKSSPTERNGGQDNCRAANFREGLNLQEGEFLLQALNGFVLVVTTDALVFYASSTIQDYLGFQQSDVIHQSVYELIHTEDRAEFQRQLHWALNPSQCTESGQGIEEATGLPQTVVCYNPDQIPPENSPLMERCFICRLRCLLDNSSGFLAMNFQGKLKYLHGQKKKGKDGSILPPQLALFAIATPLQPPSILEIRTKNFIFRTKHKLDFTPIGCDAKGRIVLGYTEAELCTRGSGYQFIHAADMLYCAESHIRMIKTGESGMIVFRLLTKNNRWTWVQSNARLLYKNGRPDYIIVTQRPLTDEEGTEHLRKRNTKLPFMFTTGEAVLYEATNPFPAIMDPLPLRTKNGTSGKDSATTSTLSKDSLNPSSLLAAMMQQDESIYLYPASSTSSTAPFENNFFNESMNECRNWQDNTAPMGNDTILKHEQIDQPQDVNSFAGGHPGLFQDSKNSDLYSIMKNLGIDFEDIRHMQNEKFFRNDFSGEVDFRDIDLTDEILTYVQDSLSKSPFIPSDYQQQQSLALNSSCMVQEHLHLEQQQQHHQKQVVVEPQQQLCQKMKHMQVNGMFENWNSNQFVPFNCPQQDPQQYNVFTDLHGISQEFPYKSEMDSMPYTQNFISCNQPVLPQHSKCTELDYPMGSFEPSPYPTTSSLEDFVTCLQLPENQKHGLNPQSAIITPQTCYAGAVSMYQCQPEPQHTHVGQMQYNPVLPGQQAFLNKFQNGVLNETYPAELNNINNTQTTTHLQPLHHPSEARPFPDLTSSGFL

In the case of `Nc1cccc2c(N)cccc12`, the Potency result in [1], in test [2], in test [3], in [4], in [5] and in test [6] was “inactive” each time. The Potency entry in test [8] is “inactive”. Further, in test [7], the Potency was 19.3 µM (active).

Consider `CC1=C2[C@@H]([C@H](C)CC[C@H]2/C=C(\C)C(=O)O)[C@H](O)C1`, for which the Potency entry in [1], in test [2], in [3], in [4], in [9] and in test [5] was “inactive” in each case. The Potency entry (in test [10]; in [11]; in the test with Aromatase (Homo sapiens); in test [6]; in test [7]; in test [12]) was “inactive” in each case. In addition, the Potency result in [14], in [15], in [16] and in test [8] was “inactive” throughout. In test [13], the outcome was inactive.

Regarding `C=Cc1ccc(OC(C)=O)cc1`, the Potency entry in [1], in test [2], in test [3], in test [5], in test [10] and in [17] was “inactive” in each case. Moreover, the Potency entry (in [11]; with Aromatase (Homo sapiens); in test [6]; in [7]; in test [12]; in test [18]) was “inactive” each time. Moreover, the Potency result in [14], in [16], in test [8] and in test [19] was “inactive” each time. The compound was classed as inactive in [13].

Regarding `Cc1c(C2(c3cc(Br)c(O)c(Br)c3C)OS(=O)(=O)c3ccccc32)cc(Br)c(O)c1Br`, the Potency in test [1] is 42 µM (active); in [2], 21 µM (active); in test [11], 11.8 µM (active); with Aromatase (Homo sapiens), 16.7 µM (active); in test [6], 18.8 µM (active); in test [12], 10.5 µM (active). The Potency result in test [3], in test [7], in test [18], in test [14] and in [8] was “inactive” each time.

For `O=C1OC(=O)c2c(Br)c(Br)c(Br)c(Br)c21`, the Potency result in test [1], in test [2], in test [3], in [9], in [11] and in [6] was “inactive” in each case. Besides, the Potency entry in test [12], in test [14], in [16], in [8] and in [19] was “inactive” throughout. For the same compound, in test [13], the compound was called inactive.

Consider `O=C(O)c1ccc(O)cc1O`, for which the Potency entry (in test [1]; in test [2]; in [3]; in test [9]; in [11]; in the test with Aromatase (Homo sapiens)) was “inactive” each time. Besides, the Potency result in test [6], in test [7], in [12], in test [14], in [15] and in [16] was “inactive” each time. Besides, the Potency result in test [8] and in test [19] was “inactive” in each case.

With `CC(=O)OCC(=O)[C@@]1(OC(C)=O)[C@@H](C)C[C@H]2[C@@H]3C[C@H](F)C4=CC(=O)C=C[C@]4(C)[C@@]3(F)[C@@H](O)C[C@@]21C`, the Potency entry (in test [1]; in test [2]; in test [3]; in [9]; in test [11]; in the test with Aromatase (Homo sapiens)) was “inactive” throughout. The Potency result in test [7], in [12], in test [14], in test [16], in test [8] and in test [19] was “inactive” in each case. Moreover, the outcome in test [13] was inactive.

For `CCN(CC)c1ccc(C(=C2C=CC(=[N+](CC)CC)C=C2)c2ccc(S(=O)(=O)O)cc2S(=O)(=O)[O-])cc1`, the Potency entry in test [1], in [3], in test [7] and in test [15] was “inactive” throughout. For the same compound, the Potency was 19.3 µM (active) in test [2]; 24.5 µM (active) in [9]; 30.6 µM (active) in test [11]; 9.69 µM (active) with Aromatase (Homo sapiens); 19.3 µM (active) in [6]; 19.3 µM (active) in test [12]. Besides, the call in test [13] was inactive.
